Measurements from PubChem BioAssay (Tox21).
Unmarked numbers belong to inactive results. Inconclusive results are not listed. A call without a number means that no potency is given here. Calls of active or inactive are those of the source. Unless noted, calls come from the whole dose curve.

What was measured:
[1] = biological target: Thyrotropin receptor (Homo sapiens) (UniProt P16473); test: qHTS assay to identify small molecule agonists of the thyroid stimulating hormone receptor (TSHR) signaling pathway (AID 1224843); note: nearly all actives have a fitted effect of over 45% in size
Sequence of Thyrotropin receptor (Homo sapiens) (P16473 whole entry, looked up): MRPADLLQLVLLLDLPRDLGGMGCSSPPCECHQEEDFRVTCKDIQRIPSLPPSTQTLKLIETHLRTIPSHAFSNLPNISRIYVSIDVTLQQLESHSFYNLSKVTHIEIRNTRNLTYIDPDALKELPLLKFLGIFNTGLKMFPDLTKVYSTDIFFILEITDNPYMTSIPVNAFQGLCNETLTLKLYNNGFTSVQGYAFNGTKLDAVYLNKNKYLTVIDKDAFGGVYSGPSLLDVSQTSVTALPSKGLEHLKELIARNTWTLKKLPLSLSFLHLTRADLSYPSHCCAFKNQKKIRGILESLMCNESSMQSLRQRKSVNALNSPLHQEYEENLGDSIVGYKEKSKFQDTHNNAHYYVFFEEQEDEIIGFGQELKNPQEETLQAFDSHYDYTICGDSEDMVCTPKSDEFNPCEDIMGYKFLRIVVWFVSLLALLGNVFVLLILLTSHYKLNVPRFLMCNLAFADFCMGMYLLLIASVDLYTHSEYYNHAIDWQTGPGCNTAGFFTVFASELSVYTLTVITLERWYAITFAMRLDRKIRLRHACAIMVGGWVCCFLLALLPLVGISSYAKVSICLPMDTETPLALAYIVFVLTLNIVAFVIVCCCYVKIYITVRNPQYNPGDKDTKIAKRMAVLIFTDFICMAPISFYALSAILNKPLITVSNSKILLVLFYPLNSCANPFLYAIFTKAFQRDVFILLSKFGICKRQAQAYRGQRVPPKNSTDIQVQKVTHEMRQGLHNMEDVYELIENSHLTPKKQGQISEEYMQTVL
How it was run: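 Screening of the Tox21 10K collection used HEK293 cells engineered with TSHR at 800 cells per well. After a 30-min room-temperature compound exposure, HTRF cAMP reagents were added and fluorescence recorded 1 h later.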

[2] = qHTS assay to identify small molecule agonists of the hypoxia (HIF-1) signaling pathway - cell viability counter screen (AID 1224844); note: nearly all actives have a fitted effect of over 50% in size; note: potency is the fitted concentration of half-maximal effect
How it was run: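 Cells (HRE-bla ME-180, 2,000 per well) sat 5 hrs at 37C, got compound for 17 hrs, were read for CCF4-AM FRET, and were finally lysed with CellTiter-Glo for a 30 min room-temperature luminescence read.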

[3] = qHTS assay to identify small molecule agonists of H2AX (AID 1224845; active = well fitted activation curve with a large enough effect in the signal ratio in the repeat runs, not every such curve was filed as active; the % refers to the signal ratio; note: potency is the fitted concentration of half-maximal effect)
How it was run: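 Phospho-H2AX Ser139 measured by HTRF (ex 320 nm; em 665 and 620 nm) after 24 hr antibody incubation. Compounds, 15 concentrations, 0.76% DMSO, were applied to CHO-K1 cells for 3hr at 37C before lysis.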

[4] = qHTS assay to identify small molecule agonists of the hypoxia (HIF-1) signaling pathway (AID 1224846; active = well fitted activation curve with a large enough effect in the signal ratio in the repeat runs, not every such curve was filed as active; the % refers to the signal ratio)
How it was run: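 A low-serum medium (0.5% dialyzed FBS) holding 2,000 HRE-bla ME-180 cells per well is preincubated for 5 hrs, dosed with compounds by pintool, and kept a further 17 hrs at 37C, 5% CO2 before CCF4-AM FRET detection of beta-lactamase.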

[5] = qHTS assay to identify small molecule agonists of H2AX - cell viability counter screen (AID 1224847); note: top concentration of the series differs between compounds; nearly all actives have a fitted effect of over 30% in size
How it was run: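 Viability of CHO-K1 (wild type) cells after 3 hr compound exposure was measured by CellTiter-Glo luminescence.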

[6] = qHTS RealTime-Glo MT Cell Viability Assay in HepG2 cells - 24 hour (AID 1224867; active = well fitted curve in the direction sought with a large enough effect in the repeat runs; an effect the other way counts as inactive or inconclusive; note: nearly all actives have a fitted effect of over 50% in size)
How it was run: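 HepG2 suspension premixed with RealTime-Glo reagents is plated at 600 cells per well and left 5 h at 37 C/5% CO2. Compounds in DMSO then go in, and bioluminescence reflecting viable cell number is recorded over 40 h.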

[7] = qHTS RealTime-Glo MT Cell Viability Assay in HEK293 cells - 32 hour (AID 1224868; active = well fitted curve in the direction sought with a large enough effect in the repeat runs; an effect the other way counts as inactive or inconclusive; note: nearly all actives have a fitted effect of over 50% in size; note: potency is the fitted concentration of half-maximal effect)
How it was run: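 Reads taken at 0, 8, 16, 24, 32 and 40 h from the same wells. HEK293 cells (600/well) carried RealTime-Glo reagents from seeding, with compound added after a 5 h settle at 37 C.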

[8] = A CellTox Green Cytotoxicity Assay to monitor cytotoxicity in HEK293 cells - 0 hour (AID 1224869; active = well fitted curve in the direction sought with a large enough effect in the repeat runs; an effect the other way counts as inactive or inconclusive; note: nearly all actives have a fitted effect of over 50% in size)
How it was run: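 Fluorescence intensity, read at 0, 8, 16, 24, 32 and 40 h of compound treatment, reflected dye binding to DNA of dead HEK293 cells; compounds (23 nL, DMSO) were added 5 h after plating cells with reagent.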

[9] = qHTS assay to identify small molecule antagonists of the estrogen related receptor (ERR) signaling pathway from Tox21 library (AID 1224848; active = well fitted curve in the direction sought with a large enough effect in the repeat runs; an effect the other way counts as inactive or inconclusive; note: nearly all actives have a fitted effect of over 50% in size; note: potency is the fitted concentration of half-maximal effect)
How it was run: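 Antagonist-mode screen of the Tox21 10K library in an NTP-provided ERR reporter cell line; 18 h compound exposure at 37 C, luminescence measured with ONE-Glo.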

[10] = qHTS assay to identify small molecule agonists of the estrogen related receptor (ERR) signaling pathway from Tox21 library (AID 1224849); settings: ERR reporter cell line, ONE-Glo luciferase, 18 h; at 92.4 µM (top of the series) unless noted; note: nearly all actives have a fitted effect of over 15% in size
How it was run: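 Screening used an NTP-provided ERR luciferase cell line. Compounds in DMSO were added 6 h after seeding and left 18 h at 37 C before a 30 min ONE-Glo step and luminescence reading.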

SMILES	Potency [1]	Potency [2]	Potency [3]	outcome [4]	Potency [5]	Potency [6]	Potency [7]	Potency [8]	Potency [9]	activity change, positive = activation [10]
CCC(=O)Nc1ccc(O)cc1	inactive	inactive	inactive	inactive	inactive	inactive	inactive	inactive		
CC1=C(O)C(=O)OC1C (configuration not stated)	inactive	inactive	inactive	inactive	inactive	inactive		inactive		
NCCCN1CCN(CCCN)CC1	inactive	inactive	inactive	inactive	inactive	inactive	inactive	inactive		
CC(C)=CCCC(C)CCOC=O (configuration not stated)	inactive	inactive	inactive	inactive	inactive	inactive	inactive			
NNS(=O)(=O)c1ccc(Oc2ccc(S(=O)(=O)NN)cc2)cc1	inactive	inactive	inactive	inactive		inactive	inactive	inactive	inactive	
FC(F)(F)C(F)(F)C(F)(F)C(F)(F)C(F)(F)C(F)(F)C(F)(F)C(F)(F)Br	inactive	inactive	inactive	inactive		inactive		inactive	inactive	6.1% [at 42.5 µM]
CN1[C@@H]2CC[C@H]1CC(OC(=O)c1c[nH]c3ccccc13)C2 (some centres not stated)	inactive	inactive	inactive		inactive	inactive	inactive	inactive		
CC[C@H]1CC[C@H](NCc2cc3c(cc2OC)[C@H]2C[C@H]2C(=O)N3C)[C@H](c2ccccc2)N1	inactive	inactive	inactive	inactive		inactive	19.5 µM (active)	inactive	27.3 µM (active)	
O=C(O)[C@@H]1CSCN1	inactive	inactive	inactive	inactive		inactive	inactive	inactive		
CC(C)(CO)[C@@H](O)C(=O)NCCC(=O)O	inactive	inactive	inactive		inactive	inactive	inactive		inactive	7.16%
CCN(CCCc1ccccc1)CCCc1ccccc1	inactive	inactive	inactive		inactive			inactive	inactive	-7.88% [at 42.5 µM]
CCCCN1C[C@H](O)[C@@H](O)[C@H](O)[C@H]1CO	inactive	inactive	inactive		inactive					
C=C(C)C(=O)OCCOP(=O)(O)O	inactive	inactive	inactive	inactive			inactive	inactive		
CCC(=O)O[C@]1(C(=O)SCF)[C@H](C)C[C@H]2[C@@H]3C[C@H](F)C4=CC(=O)C=C[C@]4(C)[C@@]3(F)[C@@H](O)C[C@@]21C	inactive	inactive	inactive		inactive	inactive	inactive	inactive	inactive	-0.0041% [at 42.5 µM]
CC(C)=CCC[C@](C)(O)[C@@H]1CC=C(C)CC1	inactive	inactive	inactive	inactive		inactive	inactive	inactive		
CCN[C@H]1CN(CCCOC)S(=O)(=O)c2sc(S(N)(=O)=O)cc21	inactive	inactive	inactive		inactive	inactive	inactive	inactive		
C=CC1CO1 (configuration not stated)	inactive	inactive	inactive	inactive	inactive			inactive		
O=c1[nH]c(=O)n([C@H]2C[C@H](O)[C@@H](CO)O2)cc1C(F)(F)F	inactive	inactive	0.196 µM (active)		inactive	inactive	inactive	inactive		-26.8% [at 42.5 µM]
CN1C(=O)CC(c2ccccc2)C1=O (configuration not stated)	inactive	inactive	inactive		inactive	inactive	inactive	inactive		
COc1cc(Cl)ccc1Cl	inactive	inactive	inactive	inactive		inactive	inactive	inactive		
CCCCCCCCCCCCOCCOS(=O)(=O)O	inactive	43.6 µM (active)	inactive		inactive	inactive		inactive		
Cc1c(-c2ccccc2)oc2c(C(=O)OCCN3CCCCC3)cccc2c1=O	inactive	inactive	inactive		inactive	inactive		inactive		
C1CCOC1	inactive	inactive	inactive	inactive		inactive	inactive		inactive	1.79%
CN1CCC[C@@H]1Cc1c[nH]c2ccc(CCS(=O)(=O)c3ccccc3)cc12	inactive	inactive	inactive	inactive		inactive			inactive	
O=C1CCCCCCCCCCC(=O)OCCO1	inactive	inactive	inactive	inactive		inactive	inactive			
CC/C=C\CCOC(=O)C(C)C	inactive	inactive	inactive	inactive		inactive	inactive	inactive		
COc1cc(N)c(Cl)cc1C(=O)NC1CCN(Cc2ccccc2)CC1	inactive	inactive	inactive		inactive	inactive	19 µM (active)	inactive		
CCCCCCCOC(=O)CCC	inactive	inactive	inactive	inactive		inactive	inactive	inactive	inactive	-0.487%
CCCS(=O)c1ccc2nc(NC(=O)OC)[nH]c2c1 (configuration not stated)	inactive	inactive	inactive	inactive		inactive		inactive		
C=CCCCCCCCCO	inactive	inactive	inactive	inactive		inactive	inactive	inactive		
